Lassa entry inh: Lassa virus entry inhibition; Potency, µM (highest dose often 37.9 µM), for the others: top-dose activity change, negative = inhibition, actives largely listed as inhibitors; 300,000 tested, 1.2% active; Lassa virus pseudotype entry inhibition, cell reporter; AID 540256; calls by dose curve; tested in HEK293 cells; further: nearly all actives have a fitted effect of over 50% in size
Marburg entry inh: Marburg virus entry inhibition; 300,000 tested, 1.8% active; Marburg virus pseudotyped entry inhibition, cell reporter; Potency, µM (doses to about 37.8 µM), without a hit: at the highest dose activity change, negative = inhibition, hits mostly inhibitors; AID 540276; calls by dose curve; tested in HEK293 cells
Vaccinia mCherry: vaccinia inhibition (mCherry reporter) | Vaccinia virus mCherry reporter infection, fluorescence | Potency, µM (titrated, usually from 36.5 µM), without a hit: at the highest dose activity change, negative = inhibition, most hits filed as inhibitors | 310,000 tested, 0.63% active | AID 720579; calls by dose curve; tested in A549 cells; further: nearly all actives have a fitted effect of over 35% in size
VACV Venus inh: inhibitors of vaccinia virus (Venus reporter) | Vaccinia virus Venus reporter expression, fluorescence | Potency, µM (doses to about 36.5 µM), for the others: at the top dose activity change, negative = inhibition, hits mostly inhibitors | 330,000 tested, 0.46% active; calls by dose curve; tested in A549 cells; further: nearly all actives have a fitted effect of over 30% in size
Sm TGR block: blocks Schistosoma mansoni thioredoxin glutathione reductase | purified TGR, DTNB reduction, TNB absorbance 405 nm | Potency, µM (highest dose often 114 µM), inactives show top-dose activity change, negative = inhibition, hits mostly inhibitors | 360,000 tested, 3% active; active means well fitted inhibition curve with a large enough effect; inconclusive means small, poorly fitted or top-dose-only effect; inactive means no such curve, though single readings can be large or run the other way; further: nearly all actives have a fitted effect of over 60% in size
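First, TGR (20 nM dispensed) and NADPH were mixed with compound. Second, a 15 min room-temperature incubation followed. Third, further NADPH and then DTNB were added to start the reaction. Finally, TNB absorbance was monitored kinetically.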
FMDV inh: foot and mouth disease virus antiviral activity | FMDV antiviral cell-based qHTS | AID 1159524 | Potency, µM (titrated, usually from 57.9 µM), for inactives: at the highest dose activity change, negative = inhibition, hits mostly inhibitors | 410,000 tested, 1.2% active; calls by dose curve; tested in HEK293T cells; further: read-out not given here; nearly all actives have a fitted effect of over 45% in size
* marks the source's active call; other numbers are inactive results; i = inactive; ? = inconclusive; nt = no result given; [ ] = another dose, or the depositor's remark. An excerpt weighted towards active compounds, which were near 5.4% of everything screened. On the % scale 0 is the no-effect control and ±100 the full control effect; potency means the concentration at half of the fitted maximal effect.

SMILES | Lassa entry inh | Marburg entry inh | Vaccinia mCherry | VACV Venus inh | Sm TGR block | FMDV inh
O=C(NC1CCCC1)C(c1ccncc1)N(Cc1ccccc1)C(=O)c1ccc(-c2ccccc2)[nH]1 (centres undefined) | ? | ? | -25% | -30% | ? | -3%
O=C(CN1Cc2ccccc2OC(c2ccsc2)C1)NCc1ccc2c(c1)OCO2 (centres undefined) | nt | nt | -14% | -5% | nt | -3%
CCn1c(SCc2ccc(C(=O)Nc3cc(C)cc(C)c3)cc2)nnc1-c1ccncc1 | -23% | ? | nt | ? | 3% | 18µM*
CC[C@@]1([C@@H]2O[C@@H]([C@H]3O[C@@](O)(CO)[C@H](C)C[C@@H]3C)C[C@@H]2C)CC[C@H]([C@]2(C)CC[C@]3(C[C@H](O)[C@@H](C)[C@@H]([C@@H](C)[C@@H](OC)[C@H](C)C(=O)O)O3)O2)O1 (stereo in doubt) | nt | nt | i | ? | nt | -18%
C#CCN(Cc1ccc(OC)cc1)S(=O)(=O)C=C | nt | nt | ? | 28µM* | nt | nt
CCn1nnnc1NCc1cccn1C | -3% | 6% | nt | nt | 50µM* | 4%
CCOC(=O)c1c(C)oc2ncnc(N3CCN(c4ccccc4F)CC3)c12 | ? | nt | -8% | 2% | 40% | 32µM*
Cc1cc(S(=O)(=O)Nc2cc3c(cc2N2CCOCC2)n(C)c(=O)n3C)ccc1F | ? | -7%[46.1 µM] | 0% | -11% | -7% | -5%
COCCn1c(-c2ccccc2)c(C)n2c3c(=O)n(C)c(=O)n(C)c3nc12 | -27%[46.1 µM] | ? | -3% | 1% | -3% | 3.2µM*
O=C(Nc1nc(-c2ccccn2)cs1)c1cc(Cl)ccc1[N+](=O)[O-] | 4.5µM* | 2.8µM* | ? | ? | -25% | -24%
CCOP(=O)(OCC)/C(C#N)=C/c1ccoc1 | 10% | 20%[46.1 µM] | i | 0% | 45µM* | -9%
COc1cccc(-c2cc3c(c(OC)c2)OCCN(S(=O)(=O)c2ccccc2OC(F)(F)F)C3)n1 | nt | nt | -16% | -6% | nt | 7%
Cc1ccc(CNC(=O)C2CCN(S(=O)(=O)c3cccs3)CC2)cc1 | -5% | 6%[46.1 µM] | 0% | -2% | -4% | -22%
NC(=O)N1CCC2=C1CCCC2 | nt | 5%[46.1 µM] | nt | nt | nt | nt
COc1cccc(N2C(=O)NC(=O)/C(=C/c3ccc([N+](=O)[O-])s3)C2=O)c1 | 30% | -3%[46.1 µM] | 27% | 128% | 7.9µM* | 0%
O=C(CCCC(=O)OCC(=O)c1ccc(Cl)cc1Cl)Nc1cc(C(F)(F)F)ccc1Cl | -2% | 8% | nt | -22% | 89µM* | -23%
Cc1ccc(C)c(Cn2c(SCC(=O)N(C)Cc3ccccc3)nc3ccccc32)c1 | ? | nt | -17% | -11% | 6% | -16%
Cc1cc(C(=O)Nc2nc(-c3ccccn3)cs2)ccc1[N+](=O)[O-] | ? | ? | ? | -28% | -4% | 3%
COc1cc(CNCCSc2nnnn2C)ccc1OCc1ccccc1C | 3%[46.1 µM] | -20%[46.1 µM] | -13% | -17% | 8% | 12%
CC(=O)Nc1cccc(/C(C)=N/NC(=S)NC(C)C)c1 | ? | -17% | -8% | -19% | -13% | -10%
Cc1ccc(S(=O)(=O)N2CCN(C(=O)CN3CCOCC3)C2c2ccccc2)cc1 (centres undefined) | 8% | -9% | nt | -7% | 40µM* | -13%
C=CCSc1nnc(Cc2cc(=O)[nH]c(=O)[nH]2)n1-c1cc(C)ccc1C | 17% | 25% | -15% | -4% | 22µM* | -23%
Cc1ccc(-c2nc(CS(=O)(=O)CC(=O)Nc3ccc(Br)cc3F)c(C)o2)cc1 | 18%[46.1 µM] | 6%[46.1 µM] | -14% | -3% | -29% | -6%
Nc1c(S(=O)(=O)c2cccs2)c2nc3ccccc3nc2n1CCc1ccccc1 | nt | 1% | nt | nt | 26% | nt
COc1ccc(SCC(=O)c2cc(C)c(OC(=S)N(C)C)c(C)c2)cc1 | ? | -3%[46.1 µM] | -4% | -13% | -8% | -1%
SMILES | Lassa entry inh | Marburg entry inh | Vaccinia mCherry | VACV Venus inh | Sm TGR block | FMDV inh
COc1ccccc1N=Cc1c(C)[nH]n(-c2ccc(C)cc2C)c1=O | ? | -8%[46.1 µM] | -18% | -3% | 40µM* | ?
CCC(=O)N1CCc2cc(CNC(=O)Nc3cc(OC)c(OC)c(OC)c3)ccc21 | 2%[46.1 µM] | nt | -6% | 9% | 2% | -15%
Cc1sc2ccccc2[n+]1CCc1ccccc1 | nt | nt | -15% | -7% | nt | nt
CCOC(=O)C1=C(Cc2ccc(OC)cc2)C(=O)c2ccccc2C1=O | ? | ? | i | i | 14µM* | ?
Cc1ccccc1OCCSc1nc2ccc(NC(=O)c3cccc(F)c3)cc2s1 | 17%[46.1 µM] | 10%[46.1 µM] | -10% | -14% | 0% | -4%
CCN1/C(=C\C=C\C2=[N+](CC)c3ccccc3C2(C)C)C(C)(C)c2ccccc21 | 0.79µM* | 0.71µM* | nt | nt | -9% | 35µM*
COCCn1c(=O)c(-c2cccs2)nc2cnc(N3CCNCC3)nc21 | nt | nt | nt | nt | nt | 2%
CC1CCc2c(sc3ncnc(SCC(=O)N4CCN(C(=O)c5ccco5)CC4)c23)C1 (centres undefined) | nt | nt | nt | nt | -6% | nt
CNCCC=C1c2ccccc2CCc2ccccc21 | 21µM* | 7.1µM* | -6% | ? | -16% | ?
Cc1cc(C)cc(NC(=O)CSc2ccc(-c3ccco3)nn2)c1 | -5% | ? | i | -17% | 22µM* | ?
CC(=O)Nc1cn(-c2ccccc2)nc1-c1ccccc1 | -4%[46.1 µM] | ? | i | 0% | 6% | -1%
COc1cccc(S(=O)(=O)NCc2ccc(C(=O)Nc3cccc(Cl)c3)cc2)c1 | ? | ? | nt | ? | -2% | 25µM*
Cc1ccc(CSc2nc3ccncc3[nH]2)cc1 | nt | nt | -10% | -6% | 3% | 10µM*
C=CCN1C(=O)CC[C@@]23C1=NC(C(=O)OC)=C(C(=O)OC)[C@@H]2N(CC=C)c1ccccc13 | nt | -3%[14.2 µM] | nt | nt | nt | nt
CCc1ccccc1NC(=O)c1sc(-n2nc(C)c(Cc3ccccc3)c2C)nc1C | 5%[46.1 µM] | ? | -17% | -9% | 2% | -22%
Cc1ccc(S(=O)(=O)N2CC2(C)CCl)cc1 (centres undefined) | nt | nt | nt | nt | 50µM* | -4%
O=C(CCN1Cc2ccccc2OC(c2ccccc2F)C1)N1CCC(N2CCCC(O)C2)CC1 (centres undefined) | nt | nt | -9% | -11% | nt | 7%
CC1=C(C(=O)NCc2ccc(Cl)cc2)C2(CCCCC2)OC1=O | -14%[46.1 µM] | nt | -12% | -16% | -5% | 2%
COc1cc2c(cc1OC)/C(=C/c1ccc(Cl)cc1)C(=O)OC2 | -15% | ? | i | -3% | -5% | 40µM*
O=C(c1ccc(CSc2nc3ccncc3[nH]2)cc1)N1CCN(c2cccc(Cl)c2)CC1 | 26µM* | ? | ? | ? | -12% | ?
